TGFb inhibitor: qHTS for Inhibitors of TGF-b; HepG2 CAGA-GFP TGF-b/SMAD3 reporter, GFP fluorescence, 18 h; TGF-beta stimulated, 500 pg/mL final; Potency, µM (top dose mostly 46.1 µM), for the others: at the highest dose activity, negative = inhibition, actives largely listed as inhibitors; 410,000 compounds, 1.2% hits; AID 588855, 2011; also: potency is read from the fitted curve at half-maximal effect; % is scaled to controls: 0 for no effect and ±100 for the full control effect; nearly all actives have a fitted effect of over 65% in size
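Read-out: total well GFP (ex488/em500-530) summed from mean per-cell fluorescence. Cells: HEPG2 CAGA-GFP, 1% FBS DMEM, 18 h at 37 degrees C with 500 pg/mL final TGF-beta. Unstimulated wells served as the full-inhibition control; stimulated DMSO wells = 0%.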
DT40 TDP1 CPT: qHTS for Inhibitors of human tyrosyl-DNA phosphodiesterase 1 (TDP1): qHTS in cells in presence of CPT | chicken DT40 Tdp1-/-;hTDP1 cells + 20 nM CPT, ATP luminescence, 48 h | Potency, µM (doses to about 46.2 µM), for inactives: top-dose activity change, negative = growth inhibition, usual class: inhibitors | 420,000 compounds, 12% hits | AID 686979, 2013; also: potency is read from the fitted curve at half-maximal effect; % is scaled to controls: 0 for no effect and ±100 for the full control effect; nearly all actives have a fitted effect of over 55% in size
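Chicken DT40 Tdp1-/- cells stably complemented with human TDP1 were seeded at 400 cells/well in medium containing 20 nM camptothecin, exposed to pin-transferred compounds, and grown at 37 °C for at least 48 hr. Viability was read as ATP luminescence.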
S-ASM inh: Inhibitors of Secretory Acid Sphingomyelinase (S-ASM): qHTS; placental ASM, HMU-PC fluorogenic substrate, 60 min; Potency, µM (highest dose often 57.5 µM), without a hit: at the highest dose activity change, negative = inhibition, usual class: inhibitors; 340,000 compounds, 0.006% hits; AID 504937, 2011; also: potency is read from the fitted curve at half-maximal effect
Target sequence (P17405 47-631 limits assumed): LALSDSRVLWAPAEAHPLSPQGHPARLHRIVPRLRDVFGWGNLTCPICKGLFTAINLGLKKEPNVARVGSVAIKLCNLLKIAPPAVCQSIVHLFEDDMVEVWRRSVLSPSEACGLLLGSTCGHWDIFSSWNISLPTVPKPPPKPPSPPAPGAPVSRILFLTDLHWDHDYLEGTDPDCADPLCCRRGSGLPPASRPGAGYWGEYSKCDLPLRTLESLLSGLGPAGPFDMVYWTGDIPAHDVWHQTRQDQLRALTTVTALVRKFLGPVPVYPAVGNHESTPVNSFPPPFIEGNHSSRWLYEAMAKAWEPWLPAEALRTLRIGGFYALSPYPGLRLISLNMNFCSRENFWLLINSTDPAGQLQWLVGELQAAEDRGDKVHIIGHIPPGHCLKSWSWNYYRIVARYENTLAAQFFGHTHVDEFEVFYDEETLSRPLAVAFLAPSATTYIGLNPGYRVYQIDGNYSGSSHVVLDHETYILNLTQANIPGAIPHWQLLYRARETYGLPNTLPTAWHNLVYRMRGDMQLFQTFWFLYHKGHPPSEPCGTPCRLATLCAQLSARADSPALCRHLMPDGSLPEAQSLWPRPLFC
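Fluorogenic HMU-PC substrate (9 uM final) is turned over by placental ASM in 60 min at 37 C after a 10 min compound preincubation. Reaction ended by alkaline stop (pH 10), with fluorescence read at 386/447 nm.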
IL1B secr inh: qHTS for Inhibitors of Inflammasome Signaling: IL-1-beta AlphaLISA Primary Screen | THP-1 LPS/ATP IL-1B secretion, AlphaLISA, 16 h; hits give low values | activity change, % at 57.5 µM | 360,000 compounds, 4.7% hits | AID 743279, 2014; in the data active = activity change below about -50%; inconclusive = mostly about -30% to -49%; also: % is scaled to controls: 0 for no effect and ±100 for the full control effect
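THP-1 cells pretreated 1 hr with compounds (up to 57.5 uM final), then stimulated with LPS (250 ng/mL final) plus ATP (1.25 mM final); secreted IL-1B measured by AlphaLISA after 16 hr, decreased signal indicating inhibition.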
TDP1 cell noCPT: qHTS for Inhibitors of human tyrosyl-DNA phosphodiesterase 1 (TDP1): qHTS in cells in absence of CPT. Potency, µM (titrated, usually from 46.2 µM), inactives show top-dose activity change, negative = growth inhibition, actives largely listed as inhibitors. AID 686978, 2013. 420,000 compounds, 15% hits. DT40 Tdp1-/- hTDP1 cells, no CPT, ATP luminescence, 48 h; also: potency is read from the fitted curve at half-maximal effect; % is scaled to controls: 0 for no effect and ±100 for the full control effect; nearly all actives have a fitted effect of over 55% in size
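Growth of hTDP1-complemented DT40 Tdp1-knockout cells is measured by ATP luminescence after at least 48 hr compound exposure at 37 °C, with DMSO substituting for the 20 nM CPT used in the parallel screen.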
HepG2 viability: qHTS for Inhibitors of TGF-b: Cytotox Counterscreen; HepG2 CAGA-GFP viability, ATP luminescence, 18 h; Potency, µM (doses to about 46.1 µM), inactives show top-dose activity change, negative = cytotoxicity, usual class: cytotoxic; 410,000 compounds, 0.76% hits; also: potency is read from the fitted curve at half-maximal effect
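CellTiter-Glo luminescence gave cytotoxicity after 18 hours at 37 degrees C. The cells were HepG2 CAGA-GFP in 1% FBS DMEM, stimulated with 500 pg/mL TGF-beta after compound addition. %Activity was normalised to no-cell wells (complete cell-killing) and DMSO (no toxicity), and curves were fitted and classified.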
An asterisk follows results filed as active; ? = inconclusive; . = no result given; [ ] = another dose, or the depositor's remark. Rows were chosen to be rich in hits. Some 19% of all compounds tested hit in one or more screens of this group. Unless noted, calls follow the shape of the dose curve; as a rule, active = well fitted curve in the direction sought with a large enough effect; inconclusive = small, poorly fitted or top-dose-only effect, or another doubt; inactive = no such curve, though single readings can be large; an effect the other way counts as inactive or inconclusive.

SMILES | TGFb inhibitor | DT40 TDP1 CPT | S-ASM inh | IL1B secr inh | TDP1 cell noCPT | HepG2 viability
Cc1nc2nncn2c(Nc2ccc(F)cc2)c1C | ? | 16µM* | . | . | 9.2µM* | -18%
CCC(C(=O)NC1CCCC1)N(C(=O)c1snc(C(N)=O)c1N)c1ccc(OC)cc1 (configuration not stated) | -6% | ? | 42% | 23 | 13% | 1%
COc1ccc(CCNC(=O)C(=O)NCC(c2ccc3c(c2)OCO3)N2CCOCC2)cc1 (configuration not stated) | -7% | ? | . | . | ? | -32%
O=C(Cn1cnc2cc([N+](=O)[O-])ccc2c1=O)Nc1ccc2c(c1)OCO2 | -4% | -10% | -3% | 56 | 3% | 1%
C/C=C/C=C\C(=O)Nc1cccc(C2=NOC3(C2)C[C@@H](C(N)=O)N(C(=O)c2cc([N+](=O)[O-])cc([N+](=O)[O-])c2C)C3)c1 (some centres not stated) | -13% | 16µM* | -12% | -15 | ? | 3%
Cc1cc(N2CCN(S(=O)(=O)c3ccc(Br)cc3)CC2)n2ncnc2n1 | 23% | -14% | 2% | -4 | -22% | 2%
Cc1cc(-c2nn3c(-c4ccccc4)nnc3s2)c2ccccc2n1 | -5% | ? | 1% | 19 | 18µM* | -1%
Cc1cc(C)cc(C(=O)Nc2ccc(-c3nc4ncccc4o3)cc2)c1 | 0% | 21µM* | . | . | ? | -42%
COc1ccc(-c2[nH]ncc2CNCC(C)(C)N2CCOCC2)cc1F | 1% | 1% | 9% | -3 | 2% | 16%
COc1ccc(OC)c(NC(=O)CSc2ncccc2C(=O)O)c1 | -3% | 7% | 7% | 16 | -4% | 4%
CC(C)c1ccc(Nc2nc(N3CCOCC3)nc(N3CCOCC3)n2)cc1 | 8% | 18µM* | . | -8 | 18µM* | 3%
Cc1cnc(N)nc1-c1ccccc1 | -8% | -2% | . | -17 | -17% | -20%
COc1cc(=O)n2c(c1C(=O)NCc1ccco1)CCN(C(=O)c1ccc(C)c(C)c1)CC2 | . | -17%[9.04 µM] | . | . | -5% | .
NCCCC[C@H](NC(=O)[C@@H]1CCCN1C(=O)[C@@H]1CSSC[C@H](N)C(=O)N[C@@H](Cc2ccc(O)cc2)C(=O)N[C@@H](Cc2ccccc2)C(=O)N[C@@H](CCC(N)=O)C(=O)N[C@@H](CC(N)=O)C(=O)N1)C(=O)NCC(N)=O | . | -21% | . | . | 3% | .
c1ccc(C2=NNC(c3ccccn3)=NN2)nc1 | -13% | 9.2µM* | 2% | ? | 9.2µM* | -37%
C=CCN(c1ccccc1)S(=O)(=O)c1cccc(C(=O)N2CCCC2)c1 | -29% | 16µM* | 2% | 7 | 18µM* | -6%
Nc1ccc(C23CC4CC(CC(CO)(C4)C2)C3)cc1 | -3% | -8% | -1% | -5 | -3% | 1%
C=CCC[C@H](Cc1ccc(F)cc1)C(=O)OC[C@@H](Cc1c[nH]c2ccccc12)NC(=O)[C@H](CC=C)CC(=O)NCCO | ? | 21µM* | 1% | 0 | 16µM* | -48%
COc1ccc(-c2nc3cc(C)ccc3cc2CN(C(=O)c2cc(C)nn2C)C2CC2)cc1OC | . | ? | . | . | 21µM* | .
COc1ccc(NS(=O)(=O)c2ccc(C)c(NC(=O)NC3CCCCC3)c2)cc1 | -10% | ? | 0% | -74* | ? | 26%
CN(C)c1ccc(C(O)c2cc3ccccc3s2)cc1 (configuration not stated) | -2% | -10% | -1% | -2 | ? | -1%
O=C(/C=C/c1ccco1)NC(=S)Nc1ccc(N2CCCC2)cc1 | ? | 23µM* | -10% | -16 | 15µM* | -22%
Cc1ccc(-c2nc(CN3CCCC(C(=O)N4CCOCC4)C3)c(C)o2)cc1 (configuration not stated) | -28% | -25% | 6% | -14 | -16% | -15%
CCC(C)N1CNc2c(c(=O)[nH]c(=S)n2-c2cccc(C)c2)C1 (configuration not stated) | 1% | 12% | 13% | 27 | 4% | -14%
O=C(/C=C/c1ccccc1)NC(=S)Nc1ccccc1O | 12% | ? | 11% | -63* | 21µM* | -2%
SMILES | TGFb inhibitor | DT40 TDP1 CPT | S-ASM inh | IL1B secr inh | TDP1 cell noCPT | HepG2 viability
Cc1ccc(OCC(=O)NCC(c2ccc(Cl)cc2)N2CCCCC2)cc1 (configuration not stated) | 5% | ? | . | . | ? | -19%
OC(c1ccc(F)cc1)c1nc(-c2csc3ccccc23)cs1 (configuration not stated) | ? | 18µM* | . | -19 | 26µM* | -57%
COCCCNC(=O)c1sc2nc(C)c(C(=O)Nc3ccc(C)cc3C)c(-c3ccc(Cl)cc3)c2c1N | 0% | ? | . | . | ? | -10%
CCN(Cc1cnn(C)c1)C(=O)c1ccc(OC2CCN(S(=O)(=O)N(C)C)CC2)cc1 | -5% | -11% | 4% | -68* | 1% | -7%
Cc1nc2nc(SCC(=O)c3cccc([N+](=O)[O-])c3)[nH]c2cc1Br | ? | ? | -4% | 3 | 18µM* | -21%
COc1ccc(C(=O)NCC(C)(c2ccccc2)c2ccccc2)cc1S(=O)(=O)N1CCOCC1 | 0% | ? | 1% | 1 | ? | -8%
C[C@@H]1C=C[C@](Cc2ccccc2)(C(=O)NCC2CC2)N1C(=O)c1ccccc1 | ? | 18µM* | 5% | 8 | 9.2µM* | -7%
Nc1nc(CN2CCCCCC2)nc(Nc2ccccc2)n1 | 3% | -1% | 2% | 2 | -13% | -16%
COc1ccccc1N1CCN(C(=O)c2oc3ccccc3c2N)CC1 | -1% | ? | . | . | ? | -30%
Cc1cc(C)nc(-n2nc(C)c3c2N(Cc2ccccc2F)C(=O)CC3c2ccc(Cl)cc2)n1 (configuration not stated) | 0% | 23µM* | . | . | 23µM* | -23%
CCOc1ccc(C2CC(=O)c3c([nH]c(C(=O)OCC4CCCCC4)c3C)C2)cc1 (configuration not stated) | 25% | ? | . | . | 18µM* | -12%
Fc1ccccc1-c1nc(N2CCCCC2)c2ccccc2n1 | -18% | ? | 13% | -6 | ? | -12%
Clc1cccc(-c2nnc3n2CCCCC3)c1 | 9% | 8% | 2% | -4 | -2% | 18%

High-throughput results as filed in PubChem BioAssay.
